Results as given in PubChem BioAssay (NCI).
Compounds without any hit were thinned out: in the full panel of roughly 83,000, 20% have a hit.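 96-well plates, one dose, 48 hours. Percent growth reported; active if below 10.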 A number with no mark means an inactive call. The source made the active and inactive calls.

Columns and labels:
Assay in all cases: NCI-60 one-dose screen, 48 h (100 = growth as untreated, 0 = no growth, -100 = all killed)
Settings in all cases: 10 µM unless noted
[1] = system: DU-145 prostate
[2] = system: K-562 leukemia
[3] = system: MALME-3M melanoma
[4] = system: MDA-MB-231 breast
[5] = system: SF-268 CNS
[6] = system: SF-295 CNS
[7] = system: SF-539 CNS
[8] = system: M14 melanoma
[9] = system: RXF 393 renal

Row | SMILES | growth [1] | growth [2] | growth [3] | growth [4] | growth [5] | growth [6] | growth [7] | growth [8] | growth [9]
1 | C=C1C(=O)O[C@H]2[C@H]1CC/C(Cn1cc(-c3cc(C)c(C)cc3C)nn1)=C\CC[C@@]1(C)O[C@@H]21 | -100% (active) | -10.7% (active) | -79.8% (active) | -73.7% (active) | -54.5% (active) | 59.8% | -82.9% (active) | -57.3% (active) | 
2 | CCc1nc2cc(F)c(/C=C/C(=O)NO)cc2c(=O)n1CCc1ccccc1 | 7.93% (active) | 7.24% (active) |  | 15.4% | 16% | 11% | 4.01% (active) | 15.7% | -13.5% (active)
3 | CCNCCNc1cc(-c2ccc(Cl)c(Cl)c2)c(C#N)c2nc3ccccc3n12 | -93.7% (active) | -65.3% (active) |  | -77.5% (active) | -79.6% (active) | -92.3% (active) | -87.5% (active) | -73.8% (active) | -91% (active)
4 | COc1cnc2c(c1)C(=O)c1c-2n(CCCNC2=NCCS2)c(=O)c2cc(Cl)ccc12 | -76.7% (active) | -58.3% (active) |  | -70.7% (active) | -49.4% (active) | -93.5% (active) | -84.4% (active) | -70.3% (active) | 39%
5 | CCN(CC)Cc1cc(Nc2cc(C(F)(F)F)c(C#N)c3nc4ccccc4n23)ccc1O | 25.1% | 11.3% |  | -8.6% (active) | 26.7% | 5.79% (active) | 5.91% (active) | 24.3% | 0.263% (active)
6 | Nc1c(C(=O)c2ccccc2)sc2nc(-c3cccs3)cc(-c3cccs3)c12 | 68.2% | 18.9% | 74.4% | 58.4% | 53.5% | 35% | 39.4% | 27% | 
7 | COC(=O)[C@]12CC[C@@H](C)[C@H](C)[C@@H]1C1=CC[C@@H]3[C@@]4(C)C(c5cnco5)=C[C@@](C)(CO)C4=CC[C@@]3(C)[C@]1(C)CC2 | 29.4% | 30.8% | 87.6% | 58.8% | 63% | 31.2% | 66.4% | 63.4% | 
8 | CO/C=C/C(=O)c1cc2cnc3c(=N)cc(NC(=O)C(C)C)c([nH]1)c23 | 4.45% (active) | 3.9% (active) | -77.5% (active) | -31% (active) | -47.4% (active) | -51.6% (active) | -57% (active) | -61.3% (active) | 
9 | NC(=O)c1n[nH]n2c1nc(=O)c1c3c(sc12)CCCC3 | 110% | 89.5% | 109% | 101% | 105% | 102% | 102% | 98% | 
10 | CC(C)C1CCC(C)C(C2(C#N)C(N)=NC(N)=C2C#N)C1=O (configuration not stated) | 102% | 98.7% | 92.3% | 95.8% | 97.3% | 103% | 97.7% | 96.1% | 
11 | COc1cnc2c(c1)C(=O)c1c-2n(CCCN2CCC(N)CC2)c(=O)c2cc([N+](=O)[O-])ccc12 | 13.2% | 49.2% |  | 57.9% | 50% | 24.2% | 70.3% | 52.9% | 64.4%
12 | COc1ccc(-c2cc3c(oc2=O)-c2ccccc2OC3OC(C)=O)cc1 (configuration not stated) | 107% | 62.5% | 107% | 85.7% | 108% | 97.9% | 101% | 101% | 
13 | N#Cc1c(C(F)(F)F)cc(Nc2ccc3nc(NCCN4CCCC4)oc3c2)n2c1nc1ccccc12 | 89% | 11.8% |  | 32.7% | 78.8% | 74.7% | 86.4% | 84.4% | 55.4%
14 | COc1cnc2c(c1)C(=O)c1c-2n(CCCn2ccnc2)c(=O)c2cc(Cl)ccc12 | 2.01% (active) | 5.92% (active) |  | 55.2% | 21.9% | 0.124% (active) | -11.6% (active) | -2.18% (active) | -33.6% (active)
15 | CC1CCC(n2cnc3c(Cl)ncnc32)O1 (configuration not stated) | 112% |  | 88.5% | 105% | 105% | 95.5% | 97.5% | 93.8% | 
16 | Oc1ccc(/C=N/Nc2nnc(N/N=C/c3ccc(O)cc3O)c3ccccc23)c(O)c1 | -24.3% (active) |  | -5.87% (active) | -13.6% (active) | -5.14% (active) | -38.1% (active) | -42.1% (active) | -52.7% (active) | 
17 | COc1cnc2c(c1)C(=O)c1c-2n(CCCN2CCC(O)CC2)c(=O)c2cc(Cl)ccc12 | 22.8% | -38.7% (active) |  | -28.4% (active) | 34.7% | 17.8% | 14.7% | 30.9% | 28.2%
18 | CC(=Nc1ccccc1)C1=C(O)C(Cc2ccc(O)cc2)NC1=O (configuration not stated) | -28.6% (active) |  | 58.6% | 11.3% | 11.5% | -41.1% (active) | -33.7% (active) | 0.122% (active) | 
19 | CCOC(=O)Sc1ncnc2nc[nH]c12 | 38% |  | 59.2% | 45.7% | 65.8% | 36.8% | 36.7% | 13.7% | 
20 | CCCC(=O)OCC1OC(n2cnc3c(=S)nc[nH]c32)C(OC(=O)CCC)C1OC(=O)CCC (configuration not stated) | 42.1% |  | 51.8% | 45.2% | 52.5% | 36.8% | 22.1% | 13% | 
21 | CCc1nc2cc(/C=C/C(=O)NO)ccc2c(=O)n1CCc1ccc(OC)cc1 | 7.21% (active) | 8.06% (active) |  | 16.8% | 26.4% | 21.3% | 26.5% | 16.3% | -25% (active)
22 | CCc1nc2cc(/C=C/C(=O)NO)ccc2c(=O)n1CCc1ccc(F)cc1 | -5.02% (active) | 4.68% (active) |  | -6.12% (active) | 9.29% (active) | 10.4% | 4.06% (active) | 6.79% (active) | -29.5% (active)
23 | CCc1nc2ccc(Cc3ccc(C(=O)NO)cc3)cc2c(=O)n1CCc1ccccc1 | 2.78% (active) | 1.5% (active) |  | -24% (active) | -48.5% (active) | -79.1% (active) | -43.1% (active) | -63.8% (active) | -66.6% (active)
24 | COc1cc(OC)c(C(=O)/C=C/c2cc3c(cc2OCc2ccccc2)OC(C)(C)CC3)cc1CC=C(C)C | 51.9% |  | 77.8% | 52.4% | 49.1% | 66.9% | 79.4% | 68.2% | 
25 | CCN(CC)CCNc1ccc(N=Nc2cnc3ccccc3c2)c2ccccc12 | -85.1% (active) |  | -56.5% (active) | -87.6% (active) | -77.7% (active) | -53.9% (active) | -97.4% (active) | -67.3% (active) | 
26 | O=C(Nc1ccc(C(=O)Nc2ccc(C3=NCCCN3)cc2)cc1)Nc1ccc(C2=NCCCN2)cc1 | 96.1% |  | 69.5% | 92.4% | 110% | 85.3% | 87.2% | 87% | 
27 | COC(=O)c1[nH]cnc1/N=N/N(C)CCO | 110% |  | 119% | 118% | 93% | 112% | 95% | 101% | 
28 | Nc1nc(=S)c2ncn(C3OC(COC(=O)c4ccc(Cl)cc4)C(OC(=O)c4ccc(Cl)cc4)C3OC(=O)c3ccc(Cl)cc3)c2[nH]1 (configuration not stated) | 105% |  | 102% | 88% | 90.4% | 114% | 89.9% | 99.4% | 
29 | O=C1/C(=C\c2cccc(OCCCCCOc3ccc(Cl)cc3)c2)N=C2SCCCN12 | 84% | 41.7% |  | 54.2% | 81.3% | 43% | 77.4% | 44.5% | 71.2%
